Screens deposited in PubChem by National Center for Advancing Translational Sciences (NCATS).
JMJD2A Tudor inh = JMJD2A Tudor domain (human) inhibition; actives 4.4% (n = 390,000); AlphaScreen JMJD2A-Tudor / H3K4me3 peptide binding; O75164; Potency, µM (titrated, usually from 114 µM), inactives show at the highest dose activity change, negative = inhibition, most hits filed as inhibitors; note: % is set by controls: 0 for no effect and ±100 for the full control effect; nearly all actives have a fitted effect of over 50% in size
L3MBTL1 block = L3MBTL1 (human) inhibition; AlphaScreen L3MBTL1–H3K9me1 peptide binding; Potency, µM (series often up to 57.1 µM), for inactives: top-dose activity, negative = inhibition, usual class: inhibitors; actives 0.66% (n = 230,000); Q9Y468; note: % is set by controls: 0 for no effect and ±100 for the full control effect; nearly all actives have a fitted effect of over 60% in size
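AlphaScreen assay: L3MBTL1 (50 nM final) was preincubated 30 min at room temperature with biotinylated H3(1-15)K9me1 peptide (75 nM final), then 30 min with library compounds; streptavidin donor and nickel chelate acceptor beads (10 ug/mL final) added, 30 min dark.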
G9a inh = inhibitors of human histone lysine methyltransferase G9a; G9a H3K9 monomethylation, AlphaScreen, 2 h; Potency, µM (top dose mostly 102 µM), for the others: at the highest dose activity, negative = inhibition, actives largely listed as inhibitors; Q96KQ7; actives 8.8% (n = 350,000); note: % is set by controls: 0 for no effect and ±100 for the full control effect; nearly all actives have a fitted effect of over 75% in size
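AlphaScreen read-out: biotin-H3K9 peptide (500 nM) methylation by 20 nM enzyme with 20 uM SAM, 2 h at room temperature after 15 min compound preincubation; anti-monomethyl H3K9 antibody plus donor/acceptor beads, 10 min dark.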
BAZ2B inh = blocks human BAZ2B. AlphaScreen BAZ2B-H3K14Ac peptide displacement. actives 4.4% (n = 360,000). AID 504333. Potency, µM (top dose mostly 114 µM), without a hit: at the highest dose activity change, negative = inhibition, most hits filed as inhibitors. Q9UIF8; note: % is set by controls: 0 for no effect and ±100 for the full control effect; nearly all actives have a fitted effect of over 60% in size
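BAZ2B (50 nM) with biotin-H3(5-23)K14Ac peptide (50 nM) in PBS pH 7.4, 0.01% Tween-20, preformed 30 min, then compound 30 min at room temperature; top concentration 110uM. AlphaScreen streptavidin donor/nickel chelate acceptor beads (10 ug/mL final), 20 min dark, signal read.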
Sfp PPTase inh = Sfp phosphopantetheinyl transferase inhibition. Potency, µM, for the others: largest response in the series, negative = inhibition, hits mostly inhibitors. actives 3.5% (n = 310,000). AID 1490. Biochemical Sfp PPTase activity, qHTS. Q9F4F7;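 note: the enzyme is Sfp with the accession as filed and its product quenches rhodamine fluorescence; 0% = enzyme reaction without inhibitor and -100% = no enzyme wells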
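Reaction rates are the 30-min fluorescence difference (ex 525, em 598 nm) in wells containing 15 nM Sfp, 5 uM rhodamine-CoA and 12.5 uM BHQ-2-YbbR at pH 7.6 with 10 mM MgCl2.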
HP1b binding inh = HP1-beta chromodomain-methylated histone interaction inhibition. P83916. AlphaScreen HP1-beta / biotin-H3K9me3 peptide binding. Potency, µM (highest dose often 114 µM), inactives show top-dose activity change, negative = inhibition, actives largely listed as inhibitors. actives 0.56% (n = 390,000). AID 540317; note: nearly all actives have a fitted effect of over 70% in size
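AlphaScreen: HP1-beta (50 nM) preformed 30 min with biotin-H3(1-18)K9me3 peptide (50 nM) in PBS pH 7.4, 0.01% Tween-20. Compound added for 30 min at RT, then streptavidin donor/nickel chelate acceptor beads (10 ug/mL) for 30 min.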
* marks the source's active call; other numbers are inactive results; ? = inconclusive; nt = no result given; ! = not confirmed by another sample; [ ] = dose if it differs, or a comment. A selection: hits, their analogues and other compounds. The true share with any hit is near 12%. Calls come from the whole dose curve; as a rule, active = well fitted curve in the direction sought with a large enough effect; inconclusive = small, poorly fitted or top-dose-only effect, or another doubt; inactive = no such curve, though single readings can be large; an effect the other way counts as inactive or inconclusive. Potency is the fitted concentration of half-maximal effect.

SMILES	JMJD2A Tudor inh	L3MBTL1 block	G9a inh	BAZ2B inh	Sfp PPTase inh	HP1b binding inh
COc1ccc(NS(=O)(=O)c2ccc(OCC(=O)N3CCN(C)CC3)cc2)cc1Cl	-4%	nt	79µM*	-19%	15%	57%
C/C(=N\Nc1cccc2ccccc12)c1c(O)n(Cc2ccccc2)c(=O)[nH]c1=O	79µM*	-10%	1.6µM*	?	?	?
C=CCN1CC[C@]23c4c5ccc(O)c4O[C@H]2C(=O)CC[C@@]3(O)[C@H]1C5	-26%	7%	40µM*!	35%	10%	20%
CC(C)[C@H](NC(=O)[C@H](CCC(=O)O)NC(=O)[C@H](Cc1ccccc1)NC(=O)[C@H](C)NC(=O)[C@@H](N)Cc1ccc(O)cc1)C(=O)N[C@H](C(=O)NCC(N)=O)C(C)C	nt	nt	27%[59 µM]	nt	-24%	nt
Clc1ccccc1CN1CCN(c2ccccc2)CC1	3.5µM*	nt	?	50µM*	-11%	?
Brc1ccc2[nH]cc(/C=N/N3CCCCC3)c2c1	50µM*	-3%	?	45µM*	-4%	?
CNC(=O)Oc1ccc2c(c1)[C@]1(C)CCN(C)[C@@H]1N2C	-13%	5%	45µM*!	6%	14%	8%
CC(=O)NCCc1c[nH]c2ccccc12	-5%	nt	2%[59 µM]	?	21%	25%
COP(=O)(OC)[C@@H](O)C(Cl)(Cl)Cl	nt	nt	31%[21.5 µM]	nt	20%	nt
NCCc1c[nH]c2ccc(OCc3ccccc3)cc12	-30%	-1%	50µM*	?	2%	1%
Cc1ccc(N/N=C/c2c(O)n(-c3ccccc3)c(=O)[nH]c2=O)cc1	-21%	nt	3.2µM*	-30%	-24%	-7%
COCCN(C(=O)CCl)c1c(C)cccc1C	nt	nt	nt	nt	20%	nt
Cn1cccc1/C=C1\C(=O)NC(=O)N(CCC2=CCCCC2)C1=O	-18%	-3%	-6%[59 µM]	-9%	3%	-11%
c1ccc(CCNCc2ccccc2)cc1	-9%	13%	6%	3%	-5%	15%
CNC(=O)Oc1ccc2c(c1)C1(C)CCN(C)C1N2C (configuration not stated)	nt	nt	nt	nt	-4%	nt
COc1ccc2c(c1)C13CCCCC1C(C2)N(C)CC3 (configuration not stated)	nt	nt	20%[12.7 µM]	nt	nt	nt
Cc1cccnc1-n1c(-c2ccco2)nc2ccccc2c1=O	13%	-6%	50µM*	-6%	0%	22%
C=Cn1ccnc1P(=S)(c1c(C)nn(-c2ccccc2)c1C)c1nccn1C=C	-23%	-6%	50µM*	-35%	-3%	28%
NC(=O)CI	nt	nt	2.4µM*	nt	nt	nt
O=C(O)c1cccc2c1NC(C(=O)O)C1CC(Sc3ccccc3[N+](=O)[O-])C(Cl)C21 (configuration not stated)	14µM*	2.2µM*	10µM*	6.3µM*	25µM*	-93%
CC(C)C1(C)N=C(c2ncccc2C(=O)O)NC1=O (configuration not stated)	22µM*	nt	32µM*	28µM*	-28%	-3%
O=C(c1ccc(F)cc1)N1CCC2(CC1)OCCO2	-11%	1%	nt	-6%	5%	14%
COc1ccc(-n2cnc3cc(C(=O)N4CCC5(CC4)OCCO5)ccc32)cc1	-6%	nt	-37%	-1%	16%	33%
C#CCOS(=O)OC1CCCCC1Oc1ccc(C(C)(C)C)cc1 (configuration not stated)	nt	nt	nt	nt	4%	nt
O=C1CCCC2C3CC(CN12)C1CCCCN1C3 (configuration not stated)	nt	nt	nt	nt	-8%	nt
